Source: PubChem BioAssay
Pf growth 96h: P. falciparum growth inhibition at 96 hours | P. falciparum luciferase reporter growth, 96 h | Potency, µM (doses to about 28.7 µM), without a hit: at the top dose activity change, negative = inhibition, hits mostly inhibitors | 6.9% of 320,000 active; also: potency is read from the fitted curve at half-maximal effect; % is scaled to controls: 0 for no effect and ±100 for the full control effect
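Parasite growth measured via integrated firefly luciferase reporter in P. falciparum. Infected erythrocytes at 2% hematocrit, 0.05% parasitemia final were treated 96 hours at 37 C under 5% CO2, and luminescence was read.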
HCMV antiviral: blocks human cytomegalovirus replication. activity change, negative = inhibition, % at 57.5 µM. AID 1259415. 4.5% of 410,000 active. HFF cells, HCMV-luciferase reporter, 72 h; active compounds read low; in the data active = activity change below about -60%; inconclusive = no clear call, values can overlap the other calls; inactive = above about -39%; also: % is scaled to controls: 0 for no effect and ±100 for the full control effect
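Two compound doses tested in HFFs infected with HCMV-luciferase, MOI 1 PFU/cell, 72 h at 37C. Lysate luminescence read with OneGlo; data normalized against buffer-only and 10uM Salinomycin inhibitor controls.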
Shiga inhibitor: Shiga toxin inhibition | Vero cells, Shiga toxin protein synthesis inhibition reporter | inhibition, % at 38.7 µM | 9.2% of 290,000 active; in the data active = inhibition mostly above about 28%, no sharp cut-off; inactive = mostly below about 43%; also: 0% is about no effect
Pf growth 48h: inhibits P. falciparum growth in the first generation, 48 h; P. falciparum luciferase growth in erythrocytes, 48 h; Potency, µM (titrated, usually from 28.7 µM), inactives show at the top dose activity change, negative = inhibition, actives largely listed as inhibitors; 5.9% of 310,000 active; AID 504832; also: potency is read from the fitted curve at half-maximal effect; % is scaled to controls: 0 for no effect and ±100 for the full control effect
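Erythrocytes infected with P. falciparum carrying an integrated firefly luciferase reporter (2% hematocrit, 0.1% parasitemia final) were exposed to compounds in RPMI 1640 with 0.5% Albumax at 37 C, 5% CO2. Growth inhibition was scored as reduced luminescence.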
Cycloheximide cs: counter-screen for Shiga toxin inhibitors: cycloheximide protein synthesis inhibition; cell reporter, cycloheximide protein synthesis inhibition counterscreen; max response, %; 12% of 300,000 active; in the data active = max response mostly above about 13%, no sharp cut-off; inactive = mostly below about 14%; also: read at 38.3 µM for the half of the compounds with a filed dose; 0% is about no effect
* marks the source's active call; other numbers are inactive results; i = inactive; ? = inconclusive; · = no result given; + = active, no number. Compounds with a hit are over-represented: about 20% of the library has one in this group of screens. Unless noted, calls follow the shape of the dose curve; as a rule, active = well fitted inhibition curve with a large enough effect; inconclusive = small, poorly fitted or top-dose-only effect, or another doubt; inactive = no such curve, though single readings can be large or run the other way.

SMILES	Pf growth 96h	HCMV antiviral	Shiga inhibitor	Pf growth 48h	Cycloheximide cs
Cc1ccn2c(C=O)c(-c3ccc(F)cc3)c(C=O)c2c1	?	-28	47	9%	28*
Cc1ccc2occ(C(=O)c3ccco3)c(=O)c2c1	4%	-1	48*	28%	18
O=C(Cn1cncn1)N/N=C/c1cccc(Cl)c1	15%	33	6	6%	-1
COc1cccc(NC(=O)COC(=O)c2ccco2)c1	-8%	-11	41*	-12%	12*
CCOCCCNC(=O)c1cc(Sc2ccc(C)cc2)nc2ccccc12	-23%	-60*	-2	2%	-1
COC(=O)N1C(=O)[C@@](CC(C)C)(c2ccccc2)N1C(=O)OC	75%	·	17	27%	16*
CCOC(=O)N1C(=O)[C@@](CC)(c2ccccc2)N1C(=O)OCC	6%	-10	12	36%	17
COc1cccc(N2CC(NC(=O)COc3ccccc3F)CC2=O)c1 (configuration not stated)	·	-36	·	·	·
OC[C@H]1O[C@@H](Oc2cc(O)cc(/C=C/c3ccc(O)cc3)c2)[C@H](O)[C@@H](O)[C@@H]1O	·	·	95*	·	27*
CCCCN1C(=O)C2(OCCCO2)c2cccc(C)c21	27%	5	7	2%	-3
COc1ccc(C2SCC(=O)N2c2ccccc2)cc1 (configuration not stated)	7%	14	-4	13%	-1
COc1ccc(Cl)cc1N(C)C(=O)C(=O)Nc1ccc2nc3n(c(=O)c2c1)CCCCC3	·	-36	·	·	·
COc1cc2ccccc2cc1C(=O)Nc1nccs1	78%	212	49*	149%	27*
Cc1ccc(C)c(S(=O)(=O)N2CCN(C(=O)C(C)Sc3ccccc3)CC2)c1 (configuration not stated)	?	-4	-4	-6%	-4
Cn1c(-n2cccc2)c(-c2c(-c3ccc(F)cc3)[nH]c3c2c(=O)[nH]c(=O)n3C)c(=O)[nH]c1=O	·	82	·	·	·
COC(=O)Cc1ccc(NC(=S)N2CCCC(CO)C2)cc1 (configuration not stated)	97%	41	-24	15µM*	-1
COc1ccc(CCn2ccc(O)c(Cc3c(F)cccc3Cl)c2=O)cc1OC	?	?	11	?	-1
Cc1ccc(NC(=O)C2CCN(C(=O)c3sc4nc[nH]c(=O)c4c3C)CC2)cc1F	·	-19	·	·	·
Nc1cnccc1C(=O)O	49%	-16	18	21%	-7
N=C(N)N1CCN(Cc2ccccc2)CC1	?	·	7	71%	1
CCN(c1cccc(C(F)(F)F)c1)S(=O)(=O)c1ccc2c(c1)CCN2C(=O)C1CC1	·	-82*	-5	?	-1
COC(=O)c1ccccc1NC(=O)COc1ccc2c(c1)OCO2	?	-28	12	11%	6
Cc1ccc(S(=O)(=O)c2nc(-c3ccccc3Cl)oc2N2CCN(C)CC2)cc1	·	11	·	·	·
Cc1cccc(CNc2ncnc3[nH]ncc23)c1	·	-32	·	·	·
COc1ccc(-c2csc(NC(=O)c3ccccc3F)n2)cc1	?	-38	·	-9%	15*
SMILES	Pf growth 96h	HCMV antiviral	Shiga inhibitor	Pf growth 48h	Cycloheximide cs
COCCNC(=O)c1cnn(-c2cccc(C)c2)c1-n1cccc1	·	+	·	·	·
CC(=O)Nc1ccccc1/C=C/c1ccc2c(C)cc(C)c(O)c2n1	?	-7	-4	-1%	-2
O=C(c1cc(-c2ccc3c(c2)OCO3)on1)N1CCCCC1	13µM*	40	55*	202%	25*
COc1ccccc1NC(=O)CN1CCC(C(=O)c2ccc(F)cc2)CC1	-2%	-6	-20	6%	-4
Cc1oc(-c2cccc(Cl)c2)nc1CN1CCC(C(=O)NCc2cccnc2)CC1	29%	0	22	2.6µM*	2
CC1(C(=O)NS(=O)(=O)c2cccc(Cl)c2)CCN1C(=O)Cc1cc(F)ccc1F (configuration not stated)	·	-16	·	·	·
O=C(Nc1ccn2ccnc2n1)c1ccccc1OC(F)(F)F	·	-30	·	·	·
COc1ccccc1[C@@H]1C(c2ccccc2)=NN(c2ccc(Br)cc2)[C@H]1C(=O)N1CCOC1=O	·	-19	45	·	-1
Cn1ccsc1=NC(=O)c1cccc(OC(F)F)c1	109%	23	92*	·	45*
COC(=O)c1ccc(CNCC(=O)Nc2ccc(C(=O)OC)cc2)cc1	0.93µM*	9	-11	?	4
CCOC(=O)C(CCSC)Nc1nc(Cl)nc(Nc2ccc(Cl)cc2)n1 (configuration not stated)	·	-6	·	·	·
COCC(C)n1c(C)cc(C(=O)COC(=O)CCc2nc3ccccc3c(=O)[nH]2)c1C (configuration not stated)	-19%	-17	-5	-16%	0
CCOC(=O)C1(CC2CC2)CCN(Cc2ccc(C(=O)OC)cc2)CC1	-19%	-26	-9	9.3µM*	-1
COc1ccc(OC)c(C(=O)/C=C/c2cccnc2)c1	7.4µM*	-100*	-5	?	-6
Cc1ccnc(NC(=O)CCS(=O)(=O)c2ccccc2)c1	-25%	-23	36	41%	18*
Cc1ccc(SCC(=O)NCCSC(C)(C)C)cc1	39%	-1	35	·	29*
Cn1c(-c2ccc(F)cc2)cnc1SCC(=O)N1CCCCC1	3%	66	38	·	33*
Cc1c(Cl)cccc1Nc1nc(N)nc(CN2CCc3ccccc3C2)n1	·	-22	-17	9.3µM*	4
CCCc1cc(C(=O)Nc2cc(C)ccc2O)no1	16%	-69*	49*	-25%	18*
O=C1CN(C(=O)COC(=O)c2ccc(N3CCCCCC3)c([N+](=O)[O-])c2)c2ccccc2N1	6.6µM*	-8	-8	?	-3
Cc1cccc(N(CC(=O)NCc2ccccc2)C(=O)Cn2nnc(-c3ccc(C)o3)n2)c1	?	21	-11	?	-10
COCCN(CCOC)Cc1c(O)ccc2c1O/C(=C\c1ccc(C)o1)C2=O	?	-88*	-6	·	0
CCC1CCCCN1S(=O)(=O)c1ccc(S(=O)(=O)N(Cc2cccs2)C2CC2)cc1 (configuration not stated)	29%	-12	28	8.3µM*	-1
COc1ccc(C(=O)/C(=C/c2cccs2)c2nc3ccccc3o2)cc1	?	?	93*	·	43*
CCOc1ccc(N(CC(=O)NC2CCCCC2)C(=O)CCC(=O)Nc2nccs2)cc1	-16%	18	4	7.4µM*	-2
O=C(N/N=C/c1cccc([N+](=O)[O-])c1)c1ccc2c(c1)OCCO2	i	196	62*	153%	43*
Cc1ccc(S(=O)(=O)N2CCN(CC(=O)NC(=O)NCc3ccco3)CC2)cc1C	-8%	1	-12	?	-3
COc1ccc(N2C3=C(C(=O)CC(C)(C)C3)C(c3cnn(C)c3)C3=C2CC(C)(C)CC3=O)cc1	4.1µM*	-6	-6	7.4µM*	-2
